# The full list was thinned out, with the strongest signals kept by preference.
# Key:
# Assay in all cases: glycan array binding signal (z-score within array); higher = stronger binding
# Settings in all cases: glycan notation: IUPAC condensed, linker removed
# Fuc(a1-2)Gal(b1-3)GalNAc = target: Fuc(a1-2)Gal(b1-3)GalNAc
# Summary of the method: (§1)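 Glycan array data were curated from 3228 arrays in the Consortium for Functional Glycomics database and kept only where the protein sequence was available. Glycan names were converted to IUPAC-condensed notation, and columns mapping to the same glycan were averaged. The binding signal is a within-array Z-score, averaged across arrays of the same protein sequence at different concentrations or buffers and across linkers. Negative Z-scores can be read as non-binding.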
# Fuc(a1-2)Gal(b1-4)Glc6S = target: Fuc(a1-2)Gal(b1-4)Glc6S
# Summary of the method: as §1
# [1] = target: Fuc(a1-2)Gal(b1-4)[Fuc(a1-3)]GlcNAc(b1-2)Man(a1-3)[Fuc(a1-2)Gal(b1-4)[Fuc(a1-3)]GlcNAc(b1-2)Man(a1-6)]Man(b1-4)GlcNAc(b1-4)GlcNAc
# Summary of the method: as §1
# [2] = target: Fuc(a1-2)[Gal(a1-3)]Gal(b1-3)GlcNAc(b1-2)Man(a1-3)[Fuc(a1-2)[Gal(a1-3)]Gal(b1-3)GlcNAc(b1-2)Man(a1-6)]Man(b1-4)GlcNAc(b1-4)GlcNAc
# Summary of the method: as §1
# [3] = target: Fuc(a1-2)[Gal(a1-3)]Gal(b1-4)Glc
# Summary of the method: as §1
# Gal(a1-3)Gal = target: Gal(a1-3)Gal
# Summary of the method: as §1
# [4] = target: Gal(a1-4)Gal(b1-3)GlcNAc(b1-2)Man(a1-3)[Gal(a1-4)Gal(b1-3)GlcNAc(b1-2)Man(a1-6)]Man(b1-4)GlcNAc(b1-4)GlcNAc
# Summary of the method: as §1
# Gal(b1-3)GalNAc = target: Gal(b1-3)GalNAc
# Summary of the method: as §1
# [5] = target: Gal(b1-3)GlcNAc(b1-2)Man(a1-3)[Gal(b1-3)GlcNAc(b1-2)Man(a1-6)]Man(b1-4)GlcNAc(b1-4)GlcNAc
# Summary of the method: as §1
# [6] = target: Gal(b1-3)GlcNAc(b1-3)Gal(b1-4)GlcNAc
# Summary of the method: as §1
# [7] = target: Gal(b1-3)[Neu5Ac(b2-6)]GalNAc
# Summary of the method: as §1
# Gal(b1-4)Glc = target: Gal(b1-4)Glc
# Summary of the method: as §1
# [8] = target: Gal(b1-4)GlcNAc(b1-3)[Gal(b1-4)GlcNAc(b1-6)]Gal(b1-4)GlcNAc
# Summary of the method: as §1
# [9] = target: Gal(b1-4)GlcNAc(b1-3)[Gal(b1-4)GlcNAc(b1-6)]GalNAc
# Summary of the method: as §1
# Gal4S(b1-4)GlcNAc = target: Gal4S(b1-4)GlcNAc
# Summary of the method: as §1
# Gal4S6S(b1-4)GlcNAc = target: Gal4S6S(b1-4)GlcNAc
# Summary of the method: as §1
# GalNAc(b1-3)Gal = target: GalNAc(b1-3)Gal
# Summary of the method: as §1
# Glc(a1-6)Glc(a1-6)Glc = target: Glc(a1-6)Glc(a1-6)Glc
# Summary of the method: as §1
# Glc(b1-6)Glc = target: Glc(b1-6)Glc
# Summary of the method: as §1
# [10] = target: GlcNAc(a1-4)Gal(b1-4)GlcNAc(b1-3)Gal(b1-4)[Fuc(a1-3)]GlcNAc(b1-3)Gal(b1-4)[Fuc(a1-3)]GlcNAc
# Summary of the method: as §1
# [11] = target: GlcNAc(b1-2)[GlcNAc(b1-4)]Man(a1-3)[GlcNAc(b1-2)Man(a1-6)]Man(b1-4)GlcNAc(b1-4)GlcNAc
# Summary of the method: as §1
# [12] = target: GlcNAc(b1-3)[GlcNAc(b1-6)]Gal(b1-4)GlcNAc
# Summary of the method: as §1
# [13] = target: GlcNAc(b1-4)Gal(b1-4)GlcNAc
# Summary of the method: as §1
# [14] = target: GlcNAc(b1-4)GlcNAc(b1-4)GlcNAc
# Summary of the method: as §1
# [15] = target: Neu5Ac(a2-3)Gal(b1-3)[Fuc(a1-4)]GlcNAc
# Summary of the method: as §1
# [16] = target: Neu5Ac(a2-3)Gal(b1-4)GlcNAc(b1-2)Man(a1-3)[GlcNAc(b1-2)Man(b1-4)GlcNAc(b1-2)Man(a1-6)]Man(b1-4)GlcNAc(b1-4)GlcNAc
# Summary of the method: as §1
# [17] = target: Neu5Ac(a2-3)Gal(b1-4)GlcNAc(b1-6)[Neu5Ac(a2-3)Gal(b1-3)]GalNAc
# Summary of the method: as §1
# [18] = target: Neu5Ac(a2-3)Gal(b1-4)[Fuc(a1-3)]GlcNAc(b1-3)Gal
# Summary of the method: as §1
# [19] = target: Neu5Ac(a2-3)Gal(b1-4)[Fuc(a1-3)]GlcNAc(b1-6)[Neu5Ac(a2-3)Gal(b1-3)]GalNAc
# Summary of the method: as §1
# [20] = target: Neu5Ac(a2-3)Gal(b1-4)[Fuc(a1-3)]GlcNAc6S
# Summary of the method: as §1
# Neu5Ac(a2-3)GalNAc = target: Neu5Ac(a2-3)GalNAc
# Summary of the method: as §1
# Neu5Ac(a2-6)Gal(b1-4)Glc = target: Neu5Ac(a2-6)Gal(b1-4)Glc
# Summary of the method: as §1
# [21] = target: Neu5Ac(a2-6)Gal(b1-4)GlcNAc(b1-2)Man(a1-3)[GlcNAc(b1-2)Man(a1-6)]Man(b1-4)GlcNAc(b1-4)GlcNAc
# Summary of the method: as §1
# [22] = target: Neu5Ac(a2-8)Neu5Ac(a2-3)[GalNAc(b1-4)]Gal(b1-4)Glc
# Summary of the method: as §1
# [23] = target: Neu5Ac(a2-8)Neu5Ac(a2-8)Neu5Ac(a2-8)Neu5Ac(a2-3)[GalNAc(b1-4)]Gal(b1-4)Glc
# Summary of the method: as §1
# [24] = target: Neu5Gc(a2-3)Gal(b1-3)[Fuc(a1-4)]GlcNAc
# Summary of the method: as §1
# Neu5Gc(a2-6)GalNAc = target: Neu5Gc(a2-6)GalNAc
# Summary of the method: as §1
binder,measurement,setting,value
"CLEC9a (Mus musculus), Q8BRU4 (protein) MHAEEIYTSLQWDIPTSEASQKCQSPSKCSGAWCVVTMISCVVCMGLLATSIFLGIKFFQVSSLVLEQQERLIQQDTALVNLTQWQRKYTLEYCQALLQRSLHSGSDCSPCPHNWIQNGKSCYYVFERWEMWNISKKSCLKEGASLFQIDSKEEMEFISSIGKLKGGNKYWVGVFQDGISGSWFWEDGSSPLSDLLPAERQRSAGQICGYLKDSTLISDKCDSWKYFICEKKAFGSCI",glycan array binding signal (z-score),Fuc(a1-2)Gal(b1-3)GalNAc,0.078
same,glycan array binding signal (z-score),Fuc(a1-2)Gal(b1-4)Glc6S,0.626
same,glycan array binding signal (z-score),[1],2.21
same,glycan array binding signal (z-score),[2],3.03
same,glycan array binding signal (z-score),[3],1.11
same,glycan array binding signal (z-score),Gal(a1-3)Gal,1.37
same,glycan array binding signal (z-score),[4],3.35
same,glycan array binding signal (z-score),Gal(b1-3)GalNAc,-0.657
same,glycan array binding signal (z-score),[5],1.97
same,glycan array binding signal (z-score),[6],1.18
same,glycan array binding signal (z-score),[7],1.89
same,glycan array binding signal (z-score),Gal(b1-4)Glc,-0.825
same,glycan array binding signal (z-score),[8],0.779
same,glycan array binding signal (z-score),[9],1.87
same,glycan array binding signal (z-score),Gal4S(b1-4)GlcNAc,1.88
same,glycan array binding signal (z-score),Gal4S6S(b1-4)GlcNAc,-1.4
same,glycan array binding signal (z-score),GalNAc(b1-3)Gal,0.273
same,glycan array binding signal (z-score),Glc(a1-6)Glc(a1-6)Glc,-0.171
same,glycan array binding signal (z-score),Glc(b1-6)Glc,0.001
same,glycan array binding signal (z-score),[10],0.915
same,glycan array binding signal (z-score),[11],4.01
same,glycan array binding signal (z-score),[12],-1.89
same,glycan array binding signal (z-score),[13],0.714
same,glycan array binding signal (z-score),[14],2.95
same,glycan array binding signal (z-score),[15],-0.871
same,glycan array binding signal (z-score),[16],2.01
same,glycan array binding signal (z-score),[17],-0.1
same,glycan array binding signal (z-score),[18],-1.7
same,glycan array binding signal (z-score),[19],1.35
same,glycan array binding signal (z-score),[20],-0.627
same,glycan array binding signal (z-score),Neu5Ac(a2-3)GalNAc,-1.07
same,glycan array binding signal (z-score),Neu5Ac(a2-6)Gal(b1-4)Glc,0.132
same,glycan array binding signal (z-score),[21],-0.365
same,glycan array binding signal (z-score),[22],0.872
same,glycan array binding signal (z-score),[23],2.43
same,glycan array binding signal (z-score),[24],-0.987
same,glycan array binding signal (z-score),Neu5Gc(a2-6)GalNAc,-0.83

# Source: the supplement of paper PMC8728848
